Laboratory results reported in PubChem BioAssay (NCI).
About 83,000 compounds went through this panel and 20% of them were active in at least one assay; those are over-represented in the sample as a whole.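 48-hour exposure, single concentration, 96-well plates; percent growth endpoint where 0 means no net growth. Active: below 10.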 Unmarked numbers belong to inactive results. Activity calls are given as the source filed them.

Assays:
Experiment in all cases: NCI-60 one-dose screen, 48 h (100 = growth as untreated, 0 = no growth, -100 = all killed)
Details in all cases: 10 µM unless noted
NCI-H23 lung = tested on: NCI-H23 lung
NCI-H226 lung = tested on: NCI-H226 lung
NCI-H322M lung = tested on: NCI-H322M lung
HOP-62 NSCLC = tested on: HOP-62 NSCLC
NCI-H460 lung = tested on: NCI-H460 lung
HOP-92 NSCLC = tested on: HOP-92 NSCLC
NCI-H522 lung = tested on: NCI-H522 lung
A549/ATCC NSCLC = tested on: A549/ATCC NSCLC
786-0 renal = tested on: 786-0 renal
COLO 205 colon = tested on: COLO 205 colon
DU-145 prostate = tested on: DU-145 prostate
K-562 leukemia = tested on: K-562 leukemia
MALME-3M melanoma = tested on: MALME-3M melanoma
MDA-MB-231 breast = tested on: MDA-MB-231 breast
RXF 393 renal = tested on: RXF 393 renal
SF-268 CNS = tested on: SF-268 CNS
SF-295 CNS = tested on: SF-295 CNS
SF-539 CNS = tested on: SF-539 CNS
UACC-257 melanoma = tested on: UACC-257 melanoma
M14 melanoma = tested on: M14 melanoma

SMILES | growth (NCI-H23 lung) | growth (NCI-H226 lung) | growth (NCI-H322M lung) | growth (HOP-62 NSCLC) | growth (NCI-H460 lung) | growth (HOP-92 NSCLC) | growth (NCI-H522 lung) | growth (A549/ATCC NSCLC) | growth (786-0 renal) | growth (COLO 205 colon) | growth (DU-145 prostate) | growth (K-562 leukemia) | growth (MALME-3M melanoma) | growth (MDA-MB-231 breast) | growth (RXF 393 renal) | growth (SF-268 CNS) | growth (SF-295 CNS) | growth (SF-539 CNS) | growth (UACC-257 melanoma) | growth (M14 melanoma)
CCOC(=O)c1cnn(CC(O)CC)c1NC(=O)NCc1ccccc1C(F)(F)F (stereo not given) | 92.7% | 106% | 94.5% | 90.8% | 110% | 93.9% | 70.3% | 94.9% | 96% | 114% | 109% | 88.5% | 103% | 105% | 119% | 100% | 90.7% | 99.1% | 103% | 88.2%
COc1cc(-c2nc(SCCC(C)C)nc(Nc3ccc(F)cc3)c2C#N)cc(OC)c1OC | 84.3% | 90.4% | 63.2% | 17.8% | 21.4% | 72.6% | 75% | 28.3% | 46.1% | 79.6% | 66.2% | 85.2% | 94.4% | 38.4% | 95.5% | 65.9% | 85.4% | 52.3% | 103% | 91%
C=C[C@]1(C)C=C2CC[C@@H]3C(C)(C)C(=O)CC[C@@]3(C)[C@@H]2CC1 | 104% | 126% | 77% | 105% | 109% | 97.7% | 94.6% | 101% | 98.6% | 116% | 108% | 95.3% | 1.04% (active) | 111% | 127% | 97.6% | 101% | 103% | 106% | 103%
CCN1CCN(C(=O)[C@]23CC[C@@H](C)[C@H](C)[C@@H]2C2=CC[C@@H]4[C@@]5(C)CCC(=O)C(C)(C)[C@@H]5CC[C@@]4(C)[C@]2(C)CC3)CC1 | 21.4% | 35.7% | 10.2% | 9.82% (active) | -55.1% (active) | -5.58% (active) | -53.4% (active) | 19.9% | -40.1% (active) | -50.9% (active) | 41.5% | 2.78% (active) | -85.7% (active) | -28.6% (active) | -6.14% (active) | 39.7% | 24.8% | -79.8% (active) | -23.9% (active) | -41.6% (active)
CCCCCCCCCCCCC[C@H](O)C[C@H](O)[C@H](C)N | 99.2% [1.25 µM] | 126% [1.25 µM] | 102% [1.25 µM] | 116% [1.25 µM] | 103% [1.25 µM] | 56.7% [1.25 µM] | 119% [1.25 µM] | 89.3% [1.25 µM] | 85.9% [1.25 µM] | 92.2% [1.25 µM] | 96.9% [1.25 µM] | 102% [1.25 µM] | 132% [1.25 µM] | 90% [1.25 µM] | 8.68% [1.25 µM] (active) | 115% [1.25 µM] | 108% [1.25 µM] | 100% [1.25 µM] | 113% [1.25 µM] | 95.9% [1.25 µM]
COc1ccc(-c2cc(-c3cccc(Cl)c3)c(C#N)c(=O)[nH]2)c(OC)c1 | 92.2% | 101% | 96% | 99.2% | 98.7% | 68% | 90.6% | 96.4% | 89.7% | 121% | 97.3% | 98.2% | 93.7% | 102% | 90.8% | 90% | 98.2% | 92.6% | 102% | 98.2%
c1ccc(Cc2cccc[n+]2C(c2ccccc2)c2ccccc2)cc1 | 38.2% | 74.7% | 77.9% | 72% | 66.3% | 32.5% | 10.2% | 58.5% | 85.6% | 24.4% | 68.9% | 33% | 23% | 68.2% | 93.3% | 64.9% | 73.6% | 56.6% | 7.44% (active) | 59.8%
